MARV entry inh – Marburg virus entry inhibition; Marburg virus pseudotyped entry inhibition, cell reporter; Potency, µM (doses to about 37.8 µM), usual class: inhibitors; 300,000 compounds, 1.8% hits; AID 540276; calls by dose curve; tested in HEK293 cells
HCV inhibitor – inhibitors of hepatitis C virus infection | Potency, µM (doses to about 41.8 µM), actives largely listed as inhibitors | AID 651820 | Huh7.5.1 HCVcc-Cre infection, luciferase reporter, 44 h | 340,000 compounds, 3.4% hits; active = well fitted inhibition curve with a large enough effect; inconclusive = small, poorly fitted or top-dose-only effect, or another doubt; inactive = no such curve, though single readings can be large or run the other way
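Luciferase read-out (15 sec integration) after a 15 min room-temperature substrate step quantifies HCVcc-Cre infection. Cells, 1,000 per well, had compound added 4 h post-plating, then virus at ~0.5 moi, and were cultured 44 h.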
Vaccinia Venus – inhibitors of vaccinia virus (Venus reporter); Vaccinia virus Venus reporter expression, fluorescence; Potency, µM (highest dose often 36.5 µM), actives largely listed as inhibitors; 330,000 compounds, 0.46% hits; AID 720580; calls by dose curve; tested in A549 cells; note: nearly all actives have a fitted effect of over 30% in size
Lassa entry inh – blocks Lassa virus binding to or entry into cells. AID 540256. Lassa virus pseudotype entry inhibition, cell reporter. Potency, µM (highest dose often 37.9 µM), hits mostly inhibitors. 300,000 compounds, 1.2% hits; calls by dose curve; tested in HEK293 cells; note: nearly all actives have a fitted effect of over 50% in size
Vaccinia mCherry – vaccinia inhibition (mCherry reporter); Vaccinia virus mCherry reporter infection, fluorescence; Potency, µM (top dose mostly 36.5 µM), usual class: inhibitors; 310,000 compounds, 0.63% hits; AID 720579; calls by dose curve; tested in A549 cells; note: nearly all actives have a fitted effect of over 35% in size
Numbers stand for hits; i = inactive; ? = inconclusive; nt = no result given. Most compounds without a hit are left out; they make up all but 4.6% or so of the library.

SMILES | MARV entry inh | HCV inhibitor | Vaccinia Venus | Lassa entry inh | Vaccinia mCherry
CCOc1ccccc1NC(=O)CCN(c1ccc(C)cc1)S(=O)(=O)c1ccccc1 | 14µM | ? | i | ? | i
COc1cc(-c2cccc(OC)c2OC)cc2c1OCCN(Cc1cn[nH]c1-c1ccc(Cl)cc1)C2 | nt | nt | i | nt | i
COc1cc2c(cc1OC)CN(C(=O)c1ccc(S(=O)(=O)N3CCCC3)cc1)CC2 | nt | i | i | nt | i
C[C@@H]1CC[C@H]2C(=O)N(Cc3ccc(Cl)cc3)C[C@@H](O)CN2[C@@H]1c1ccc(Br)cc1 | i | nt | nt | nt | nt
NC(=S)NNc1ccnc2cc(Cl)ccc12 | ? | i | i | i | ?
NC(=O)CC(NC(=O)Cc1cccc2ccccc12)c1ccc(NC2CCCC2)c([N+](=O)[O-])c1 (stereo not drawn) | nt | i | i | nt | i
COc1ccc(C(=O)C2CCCN(Cc3ccc(C#CCCO)cc3)C2)cc1F (stereo not drawn) | 1.1µM | i | i | i | i
CCOc1ccc(NC(=O)CNc2cccc(S(=O)(=O)N3CCCCCC3)c2)cc1OCC | nt | 11µM | nt | nt | nt
c1ccc2c(-c3[nH]ncc3CNCCCn3ncc4ccccc43)cccc2c1 | ? | 10µM | i | ? | i
COc1ccc(CNC(=O)C[C@H]2C[C@H](C(=O)N(C(C)C)C(C)C)[C@@]3(C)c4[nH]c5ccc(Cl)cc5c4CCN3C2=O)cc1OC | nt | 12.6µM | ? | nt | ?
CC(C)=CCc1c2c(c(O)c3c(=O)c4c(oc13)-c1cc(O)c(O)cc1OC4C=C(C)C)C=CC(C)(C)O2 (stereo not drawn) | nt | i | ? | nt | 11µM
Cc1sc(N/N=C/c2ccco2)nc1-c1ccccc1 | ? | ? | i | 21µM | i
C=C(C)C(O)C=Cc1ccccc1OC (stereo not drawn) | i | nt | nt | nt | nt
CCc1ccc2occ(CC(=O)Nc3c(C(=O)c4ccc(F)cc4)oc4ccccc34)c2c1 | i | nt | i | i | i
NC(=O)c1ccc(NC(=O)CCc2nc3ccccc3s2)cc1 | nt | i | nt | nt | nt
CCn1c(C)nc2cc(C(=O)N/N=C/c3ccccc3C)ccc21 | ? | i | i | ? | i
CCN(CC)S(=O)(=O)c1ccc2c(c1)N(CC(=O)NCCCN1CCN(c3ccc(OC)cc3)CC1)C(=O)CO2 | nt | nt | i | i | i
CCC(=O)N(Cc1cccs1)[C@@H]1CCOC(C)(C)C1 | i | nt | nt | nt | nt
Cc1ccc(-n2nc3c(=O)n(CC(=O)NCCc4ccccc4C)nc(C)c3c2C)cc1 | ? | 5µM | ? | i | ?
COc1ccc(COCC(O)CN2CCC(CN3C(=O)c4cccc5cccc(c45)C3=O)CC2)cc1OC (stereo not drawn) | 9.2µM | ? | ? | ? | i
O=Cc1ccc(/C=C2\C=Cc3ccccc32)cc1 | nt | nt | i | nt | i
COc1ccc(CCNc2ccc(C(CC(N)=O)NC(=O)c3ccc(Br)cc3)cc2[N+](=O)[O-])cc1 (stereo not drawn) | nt | i | 13µM | nt | i
N[C@@H](Cc1ccccc1)c1nnc(SCc2ccccc2F)o1 | i | i | ? | i | 11.2µM
Cc1ccc(NC(=O)c2ccc(OC(F)(F)F)cc2)cc1S(=O)(=O)N(C)C | ? | 3.2µM | ? | ? | ?
COc1ccc(CNC(=O)CCc2nnc3n(CC(C)C)c(=O)c4ccccc4n23)cc1 | i | nt | i | nt | i
SMILES | MARV entry inh | HCV inhibitor | Vaccinia Venus | Lassa entry inh | Vaccinia mCherry
CN1C2CCC1CC(OC(c1ccccc1)c1ccccc1N)C2 (stereo not drawn) | 18µM | ? | i | ? | i
O=C(Nc1ccc2c(c1)CCC2)c1cccc(S(=O)(=O)N2CCN(c3ccccc3)CC2)c1 | ? | 0.56µM | nt | i | nt
CCOC(=O)N1CCN(Cc2ccc(O)c3ncccc23)CC1 | ? | 4.47µM | ? | ? | ?
CCCCn1c(O)c(C(CC)=Nc2ccc3c(c2)CCC3)c(=O)[nH]c1=O | i | i | nt | 1.3µM | nt
COc1cc(-c2nc(C)cnc2C)cc2c1OCCN(C(=O)Cn1nc(-c3ccccc3)c3ccccc3c1=O)C2 | nt | nt | i | nt | i
Cc1ccc(C(=O)Nc2nc(C)c(C(=O)Nc3ccc4c(c3)CCC4)s2)cc1 | 1.12µM | ? | i | ? | i
CCC(=O)N1CCc2cc(S(=O)(=O)CCC(=O)N3CCN(c4cccc(Cl)c4)CC3)ccc21 | i | nt | i | i | i
CCOC(=O)c1c(S(=O)(=O)N2CCC(C(=O)NCc3ccc(F)cc3)CC2)c(C)n(C)c1C | nt | nt | i | i | i
CC(=O)c1ccc(NC(=O)C(C)OC(=O)/C=C/c2ccco2)cc1 (stereo not drawn) | 11µM | ? | i | ? | i
CCC(CO)Oc1cc(NCc2ccc(C(F)(F)F)cc2)c2ncn(C(C)C)c2c1 (stereo not drawn) | nt | 11µM | i | nt | i
O=C(Nc1cccc(F)c1)N(Cc1ccc(Cl)cc1)CC(O)C(F)(F)F (stereo not drawn) | ? | 11µM | ? | ? | ?
CC(C)c1ccc(S(=O)(=O)/N=C2\C=C(NS(=O)(=O)c3ccccc3)C(=O)c3ccccc32)cc1 | i | i | i | i | ?
Cc1cc(O)cc2c1C1CCC3(C)C(O)CCC3C1C=C2 (stereo not drawn) | i | ? | ? | i | 4.5µM
Cc1ccc(-c2[nH]ncc2/C=C(\C#N)C(=O)NC2CCCCC2)cc1 | i | ? | ? | ? | ?
O=C1C(C2=C(O)c3ccccc3C2=O)=Nc2ccccc21 | ? | 10µM | nt | ? | nt
